The target of experiment [1] is T1, Inhibitor of nuclear factor kappa-B kinase subunit epsilon (Homo sapiens) (UniProt Q14164).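 Also: reported values are averaged percent inhibition figures against human IKKε.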
T1 sequence (whole entry): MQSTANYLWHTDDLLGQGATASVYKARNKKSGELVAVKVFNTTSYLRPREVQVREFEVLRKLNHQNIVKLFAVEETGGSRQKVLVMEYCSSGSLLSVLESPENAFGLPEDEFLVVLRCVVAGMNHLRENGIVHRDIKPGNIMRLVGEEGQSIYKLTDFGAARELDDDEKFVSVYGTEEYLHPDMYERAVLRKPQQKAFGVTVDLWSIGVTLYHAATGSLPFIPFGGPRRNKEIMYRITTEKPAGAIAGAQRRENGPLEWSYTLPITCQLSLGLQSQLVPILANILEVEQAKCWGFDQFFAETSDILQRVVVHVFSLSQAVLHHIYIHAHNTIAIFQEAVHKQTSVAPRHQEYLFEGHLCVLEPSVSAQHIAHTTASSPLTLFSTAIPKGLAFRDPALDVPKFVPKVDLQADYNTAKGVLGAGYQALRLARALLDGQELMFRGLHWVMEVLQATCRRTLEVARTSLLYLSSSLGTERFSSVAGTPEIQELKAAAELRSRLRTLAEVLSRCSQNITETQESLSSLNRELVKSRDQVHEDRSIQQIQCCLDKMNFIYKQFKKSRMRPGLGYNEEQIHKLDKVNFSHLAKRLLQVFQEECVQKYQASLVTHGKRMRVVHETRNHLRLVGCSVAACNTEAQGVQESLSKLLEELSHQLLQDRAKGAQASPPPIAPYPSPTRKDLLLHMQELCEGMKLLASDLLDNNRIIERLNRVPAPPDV
As to conditions: at 1 µM.

The target of experiment [2] is T2, Serine/threonine-protein kinase Nek1 (Homo sapiens) (UniProt Q96PY6).
T2 sequence (whole entry): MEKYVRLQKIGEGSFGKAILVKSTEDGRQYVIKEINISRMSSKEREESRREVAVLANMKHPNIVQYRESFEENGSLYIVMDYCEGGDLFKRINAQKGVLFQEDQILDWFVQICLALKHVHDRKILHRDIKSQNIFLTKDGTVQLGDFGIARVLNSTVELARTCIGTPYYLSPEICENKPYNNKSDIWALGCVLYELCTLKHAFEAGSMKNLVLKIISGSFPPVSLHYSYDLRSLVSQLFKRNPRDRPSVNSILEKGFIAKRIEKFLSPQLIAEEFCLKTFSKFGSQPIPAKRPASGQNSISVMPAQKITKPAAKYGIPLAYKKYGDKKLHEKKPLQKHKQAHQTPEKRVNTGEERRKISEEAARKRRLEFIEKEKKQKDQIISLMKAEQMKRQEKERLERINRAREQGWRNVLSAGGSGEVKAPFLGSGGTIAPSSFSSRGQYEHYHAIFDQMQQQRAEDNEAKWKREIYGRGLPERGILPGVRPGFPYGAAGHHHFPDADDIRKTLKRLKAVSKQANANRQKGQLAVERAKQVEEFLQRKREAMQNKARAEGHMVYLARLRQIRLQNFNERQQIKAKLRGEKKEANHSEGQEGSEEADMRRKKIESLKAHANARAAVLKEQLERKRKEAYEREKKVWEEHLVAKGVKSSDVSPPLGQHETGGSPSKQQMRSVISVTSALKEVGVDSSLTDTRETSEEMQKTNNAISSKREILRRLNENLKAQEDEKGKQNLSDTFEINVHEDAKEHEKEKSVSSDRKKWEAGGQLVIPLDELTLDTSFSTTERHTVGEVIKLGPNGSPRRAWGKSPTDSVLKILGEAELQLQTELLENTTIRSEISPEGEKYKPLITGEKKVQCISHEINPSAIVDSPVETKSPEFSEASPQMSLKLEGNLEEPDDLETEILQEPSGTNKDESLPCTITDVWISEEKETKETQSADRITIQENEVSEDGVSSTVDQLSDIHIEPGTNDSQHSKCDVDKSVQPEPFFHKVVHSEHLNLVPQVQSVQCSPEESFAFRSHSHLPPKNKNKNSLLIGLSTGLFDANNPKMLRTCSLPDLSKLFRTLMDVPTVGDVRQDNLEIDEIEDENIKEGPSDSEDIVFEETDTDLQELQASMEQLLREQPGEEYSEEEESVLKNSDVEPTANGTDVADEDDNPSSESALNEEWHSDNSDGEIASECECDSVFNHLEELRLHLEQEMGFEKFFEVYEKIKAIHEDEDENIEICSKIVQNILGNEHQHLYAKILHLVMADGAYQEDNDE
The note with it: at 0.1 µM.

Experiment [3] has as its target T2, Serine/threonine-protein kinase Nek1 (Homo sapiens). The note with it: at 1 µM.
For experiment [4], the target named is T3, Serine/threonine-protein kinase Nek2 (Homo sapiens) (UniProt P51955).
T3 sequence (whole entry): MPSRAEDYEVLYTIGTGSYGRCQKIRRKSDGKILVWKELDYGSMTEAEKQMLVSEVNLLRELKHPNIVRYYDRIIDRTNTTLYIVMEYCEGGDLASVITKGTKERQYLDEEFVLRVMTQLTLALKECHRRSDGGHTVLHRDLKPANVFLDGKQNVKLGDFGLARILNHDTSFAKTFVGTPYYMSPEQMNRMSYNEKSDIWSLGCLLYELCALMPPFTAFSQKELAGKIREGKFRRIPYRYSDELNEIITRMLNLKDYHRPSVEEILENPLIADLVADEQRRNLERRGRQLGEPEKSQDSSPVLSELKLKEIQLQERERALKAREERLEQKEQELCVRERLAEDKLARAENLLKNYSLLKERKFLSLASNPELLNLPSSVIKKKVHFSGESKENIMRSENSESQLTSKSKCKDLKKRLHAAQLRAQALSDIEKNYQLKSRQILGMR
The note with it: at 0.1 µM.

The target of experiment [5] is T3, Serine/threonine-protein kinase Nek2 (Homo sapiens). As to conditions: at 1 µM.
Experiment [6] addresses Serine/threonine-protein kinase Nek6 (Homo sapiens) (UniProt Q9HC98). As to conditions: at 0.1 µM.
For experiment [7] the target is unchanged. The note with it: at 1 µM.
Experiment [8] concerns the target Serine/threonine-protein kinase Nek7 (Homo sapiens) (UniProt Q8TDX7). The note with it: at 0.1 µM.
Experiment [9] shares this target. As to conditions: at 1 µM.
In experiment [10] the target is T4, Serine/threonine-protein kinase Nek9 (Homo sapiens) (UniProt Q8TD19).
T4 sequence (whole entry): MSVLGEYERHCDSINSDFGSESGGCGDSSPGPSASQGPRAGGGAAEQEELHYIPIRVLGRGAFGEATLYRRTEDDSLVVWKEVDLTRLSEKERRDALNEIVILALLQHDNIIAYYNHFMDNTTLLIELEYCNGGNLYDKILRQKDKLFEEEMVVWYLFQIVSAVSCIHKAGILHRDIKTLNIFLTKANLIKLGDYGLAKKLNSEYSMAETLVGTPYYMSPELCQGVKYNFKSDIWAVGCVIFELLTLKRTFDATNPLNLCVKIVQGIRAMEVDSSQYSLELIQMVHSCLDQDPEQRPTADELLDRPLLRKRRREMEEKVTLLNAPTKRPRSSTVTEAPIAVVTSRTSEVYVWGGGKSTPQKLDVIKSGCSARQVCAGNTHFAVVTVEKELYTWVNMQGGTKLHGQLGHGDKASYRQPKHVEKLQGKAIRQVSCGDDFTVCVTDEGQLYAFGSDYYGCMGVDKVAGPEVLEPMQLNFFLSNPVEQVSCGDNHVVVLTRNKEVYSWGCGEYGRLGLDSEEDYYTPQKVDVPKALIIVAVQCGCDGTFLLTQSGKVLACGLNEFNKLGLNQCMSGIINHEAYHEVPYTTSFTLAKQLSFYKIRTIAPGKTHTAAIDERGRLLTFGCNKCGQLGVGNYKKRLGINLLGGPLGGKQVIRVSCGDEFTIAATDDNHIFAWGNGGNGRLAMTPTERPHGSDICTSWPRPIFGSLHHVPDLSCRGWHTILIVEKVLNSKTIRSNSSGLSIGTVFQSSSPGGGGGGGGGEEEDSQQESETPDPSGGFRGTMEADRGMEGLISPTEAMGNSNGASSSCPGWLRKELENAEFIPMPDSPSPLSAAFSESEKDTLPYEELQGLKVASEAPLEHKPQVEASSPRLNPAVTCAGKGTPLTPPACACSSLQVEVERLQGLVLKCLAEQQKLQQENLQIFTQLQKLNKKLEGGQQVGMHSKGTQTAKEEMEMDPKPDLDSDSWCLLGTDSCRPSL
As to conditions: at 0.1 µM.

Experiment [11] deals with T4, Serine/threonine-protein kinase Nek9 (Homo sapiens). The note with it: at 1 µM.
Experiment [12] addresses Serine/threonine-protein kinase PLK1 (Homo sapiens) (UniProt P53350). The note with it: at 0.1 µM.
Experiment [13] has the same target. The note with it: at 1 µM.
Experiment [14] concerns the target T5, Dual specificity protein kinase TTK (Homo sapiens) (UniProt P33981).
T5 sequence (whole entry): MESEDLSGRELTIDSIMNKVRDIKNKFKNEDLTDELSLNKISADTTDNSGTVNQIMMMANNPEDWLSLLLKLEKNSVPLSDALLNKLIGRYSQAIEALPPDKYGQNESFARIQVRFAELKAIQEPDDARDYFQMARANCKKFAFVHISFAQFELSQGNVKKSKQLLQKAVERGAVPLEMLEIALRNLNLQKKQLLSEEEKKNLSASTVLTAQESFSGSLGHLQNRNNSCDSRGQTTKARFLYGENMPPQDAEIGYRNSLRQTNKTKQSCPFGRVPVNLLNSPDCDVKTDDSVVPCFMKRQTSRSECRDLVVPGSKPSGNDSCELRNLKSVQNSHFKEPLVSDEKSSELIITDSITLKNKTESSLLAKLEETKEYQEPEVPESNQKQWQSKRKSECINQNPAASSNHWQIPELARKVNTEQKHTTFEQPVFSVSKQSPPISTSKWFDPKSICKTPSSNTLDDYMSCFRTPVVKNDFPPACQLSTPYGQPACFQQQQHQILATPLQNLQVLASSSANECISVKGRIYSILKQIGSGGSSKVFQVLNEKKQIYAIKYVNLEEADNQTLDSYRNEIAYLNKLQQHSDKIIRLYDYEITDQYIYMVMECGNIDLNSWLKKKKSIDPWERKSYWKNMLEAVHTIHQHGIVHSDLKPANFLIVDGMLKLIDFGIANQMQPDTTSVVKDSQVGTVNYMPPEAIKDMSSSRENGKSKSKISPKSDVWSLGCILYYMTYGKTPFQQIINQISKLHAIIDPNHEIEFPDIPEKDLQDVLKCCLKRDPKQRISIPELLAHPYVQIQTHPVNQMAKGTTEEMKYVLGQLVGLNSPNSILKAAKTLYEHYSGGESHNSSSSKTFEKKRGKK
The note with it: at 0.1 µM.

Experiment [15] relates to T6, Receptor-type tyrosine-protein kinase FLT3 (Homo sapiens), P36888 [D835Y].
T6 sequence (whole entry): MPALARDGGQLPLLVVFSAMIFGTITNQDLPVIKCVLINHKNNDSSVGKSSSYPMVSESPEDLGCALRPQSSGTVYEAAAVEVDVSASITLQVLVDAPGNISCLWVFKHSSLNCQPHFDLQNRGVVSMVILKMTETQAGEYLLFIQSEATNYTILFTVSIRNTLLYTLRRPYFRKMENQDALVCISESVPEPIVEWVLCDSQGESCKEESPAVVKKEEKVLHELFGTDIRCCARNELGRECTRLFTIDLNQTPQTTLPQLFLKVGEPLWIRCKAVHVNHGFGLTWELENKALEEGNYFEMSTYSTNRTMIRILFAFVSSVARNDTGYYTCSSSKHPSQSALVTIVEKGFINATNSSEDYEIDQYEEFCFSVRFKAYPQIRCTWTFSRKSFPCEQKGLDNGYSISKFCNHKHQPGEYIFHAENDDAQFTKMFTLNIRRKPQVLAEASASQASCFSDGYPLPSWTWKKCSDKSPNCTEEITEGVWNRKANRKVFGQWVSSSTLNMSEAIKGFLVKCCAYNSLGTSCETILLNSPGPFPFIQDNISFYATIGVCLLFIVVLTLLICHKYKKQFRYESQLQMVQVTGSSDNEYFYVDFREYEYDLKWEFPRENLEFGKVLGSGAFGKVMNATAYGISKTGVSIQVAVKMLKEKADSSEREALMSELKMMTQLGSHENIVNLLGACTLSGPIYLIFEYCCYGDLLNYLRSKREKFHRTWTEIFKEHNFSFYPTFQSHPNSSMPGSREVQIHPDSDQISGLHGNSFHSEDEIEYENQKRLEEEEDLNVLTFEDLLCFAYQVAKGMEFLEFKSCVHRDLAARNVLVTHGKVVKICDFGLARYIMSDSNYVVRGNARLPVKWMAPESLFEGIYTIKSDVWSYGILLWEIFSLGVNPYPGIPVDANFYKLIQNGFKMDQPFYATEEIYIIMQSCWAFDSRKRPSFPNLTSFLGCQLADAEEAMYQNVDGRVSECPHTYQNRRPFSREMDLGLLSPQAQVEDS
As to conditions: at 1 µM.

Experiment [16] concerns the target Vascular endothelial growth factor receptor 3 (Homo sapiens) (UniProt P35916). The note with it: at 0.1 µM.
For experiment [17] the target is unchanged. As to conditions: at 1 µM.
The target of experiment [18] is Macrophage colony-stimulating factor 1 receptor (Homo sapiens) (UniProt P07333). The note with it: at 0.1 µM.
Sequence of Macrophage colony-stimulating factor 1 receptor (Homo sapiens) (P07333 whole entry): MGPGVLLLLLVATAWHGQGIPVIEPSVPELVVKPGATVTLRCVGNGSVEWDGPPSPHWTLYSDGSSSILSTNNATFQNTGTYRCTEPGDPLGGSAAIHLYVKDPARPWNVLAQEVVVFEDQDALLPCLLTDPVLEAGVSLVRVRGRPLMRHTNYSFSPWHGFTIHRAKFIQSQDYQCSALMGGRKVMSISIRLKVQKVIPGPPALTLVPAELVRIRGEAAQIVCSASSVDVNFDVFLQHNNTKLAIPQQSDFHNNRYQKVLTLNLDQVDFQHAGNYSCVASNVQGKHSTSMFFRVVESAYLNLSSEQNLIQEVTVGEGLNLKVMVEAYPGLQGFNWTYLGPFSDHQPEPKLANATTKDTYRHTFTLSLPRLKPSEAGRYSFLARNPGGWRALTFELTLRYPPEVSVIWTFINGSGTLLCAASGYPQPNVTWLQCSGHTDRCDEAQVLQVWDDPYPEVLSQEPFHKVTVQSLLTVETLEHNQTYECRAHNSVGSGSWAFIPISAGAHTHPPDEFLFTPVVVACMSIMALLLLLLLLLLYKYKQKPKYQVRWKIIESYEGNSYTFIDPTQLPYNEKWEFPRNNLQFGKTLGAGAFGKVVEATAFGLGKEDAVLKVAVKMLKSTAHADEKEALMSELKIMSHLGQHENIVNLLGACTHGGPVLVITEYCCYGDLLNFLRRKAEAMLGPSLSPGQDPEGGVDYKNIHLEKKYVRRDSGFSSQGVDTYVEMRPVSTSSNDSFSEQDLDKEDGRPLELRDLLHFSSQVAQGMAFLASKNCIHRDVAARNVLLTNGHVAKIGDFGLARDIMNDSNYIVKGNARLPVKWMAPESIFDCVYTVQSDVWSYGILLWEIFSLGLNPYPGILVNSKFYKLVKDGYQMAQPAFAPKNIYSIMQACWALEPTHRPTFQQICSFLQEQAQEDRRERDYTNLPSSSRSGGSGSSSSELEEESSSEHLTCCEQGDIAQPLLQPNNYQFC
Experiment [19] has the same target. The note with it: at 1 µM.
In experiment [20] the target is Tyrosine-protein kinase Fyn (Homo sapiens) (UniProt P06241). The note with it: at 0.1 µM.
Sequence of Tyrosine-protein kinase Fyn (Homo sapiens) (P06241 2-537 limits assumed): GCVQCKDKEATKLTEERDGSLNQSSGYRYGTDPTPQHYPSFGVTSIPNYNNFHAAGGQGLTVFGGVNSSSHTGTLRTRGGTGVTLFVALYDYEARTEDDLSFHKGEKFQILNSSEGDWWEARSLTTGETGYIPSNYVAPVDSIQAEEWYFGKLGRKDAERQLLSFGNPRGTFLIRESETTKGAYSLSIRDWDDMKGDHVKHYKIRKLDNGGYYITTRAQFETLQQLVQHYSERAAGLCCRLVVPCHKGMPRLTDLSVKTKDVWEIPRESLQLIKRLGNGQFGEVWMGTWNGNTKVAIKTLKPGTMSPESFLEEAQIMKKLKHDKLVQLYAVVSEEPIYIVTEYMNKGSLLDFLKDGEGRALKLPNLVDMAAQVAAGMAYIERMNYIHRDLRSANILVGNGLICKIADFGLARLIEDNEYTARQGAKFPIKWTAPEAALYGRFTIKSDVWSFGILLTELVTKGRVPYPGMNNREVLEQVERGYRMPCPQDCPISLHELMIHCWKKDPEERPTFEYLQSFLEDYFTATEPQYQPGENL

The structures appear in SMILES notation.

A word on the inhibition: it is the relative decrease from the control value, in per cent. A higher inhibition goes with a response far below the control.

Sequence of Serine/threonine-protein kinase Nek7 (Homo sapiens) (Q8TDX7 whole entry, looked up): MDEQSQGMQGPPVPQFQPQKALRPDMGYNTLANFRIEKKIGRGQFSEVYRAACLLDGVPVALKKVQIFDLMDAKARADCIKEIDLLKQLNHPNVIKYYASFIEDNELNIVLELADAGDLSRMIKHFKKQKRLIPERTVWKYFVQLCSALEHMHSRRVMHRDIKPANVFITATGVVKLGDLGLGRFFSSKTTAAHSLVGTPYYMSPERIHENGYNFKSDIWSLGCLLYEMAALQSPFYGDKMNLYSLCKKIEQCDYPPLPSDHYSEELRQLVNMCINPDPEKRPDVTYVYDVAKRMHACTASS
Sequence of Vascular endothelial growth factor receptor 3 (Homo sapiens) (P35916 whole entry): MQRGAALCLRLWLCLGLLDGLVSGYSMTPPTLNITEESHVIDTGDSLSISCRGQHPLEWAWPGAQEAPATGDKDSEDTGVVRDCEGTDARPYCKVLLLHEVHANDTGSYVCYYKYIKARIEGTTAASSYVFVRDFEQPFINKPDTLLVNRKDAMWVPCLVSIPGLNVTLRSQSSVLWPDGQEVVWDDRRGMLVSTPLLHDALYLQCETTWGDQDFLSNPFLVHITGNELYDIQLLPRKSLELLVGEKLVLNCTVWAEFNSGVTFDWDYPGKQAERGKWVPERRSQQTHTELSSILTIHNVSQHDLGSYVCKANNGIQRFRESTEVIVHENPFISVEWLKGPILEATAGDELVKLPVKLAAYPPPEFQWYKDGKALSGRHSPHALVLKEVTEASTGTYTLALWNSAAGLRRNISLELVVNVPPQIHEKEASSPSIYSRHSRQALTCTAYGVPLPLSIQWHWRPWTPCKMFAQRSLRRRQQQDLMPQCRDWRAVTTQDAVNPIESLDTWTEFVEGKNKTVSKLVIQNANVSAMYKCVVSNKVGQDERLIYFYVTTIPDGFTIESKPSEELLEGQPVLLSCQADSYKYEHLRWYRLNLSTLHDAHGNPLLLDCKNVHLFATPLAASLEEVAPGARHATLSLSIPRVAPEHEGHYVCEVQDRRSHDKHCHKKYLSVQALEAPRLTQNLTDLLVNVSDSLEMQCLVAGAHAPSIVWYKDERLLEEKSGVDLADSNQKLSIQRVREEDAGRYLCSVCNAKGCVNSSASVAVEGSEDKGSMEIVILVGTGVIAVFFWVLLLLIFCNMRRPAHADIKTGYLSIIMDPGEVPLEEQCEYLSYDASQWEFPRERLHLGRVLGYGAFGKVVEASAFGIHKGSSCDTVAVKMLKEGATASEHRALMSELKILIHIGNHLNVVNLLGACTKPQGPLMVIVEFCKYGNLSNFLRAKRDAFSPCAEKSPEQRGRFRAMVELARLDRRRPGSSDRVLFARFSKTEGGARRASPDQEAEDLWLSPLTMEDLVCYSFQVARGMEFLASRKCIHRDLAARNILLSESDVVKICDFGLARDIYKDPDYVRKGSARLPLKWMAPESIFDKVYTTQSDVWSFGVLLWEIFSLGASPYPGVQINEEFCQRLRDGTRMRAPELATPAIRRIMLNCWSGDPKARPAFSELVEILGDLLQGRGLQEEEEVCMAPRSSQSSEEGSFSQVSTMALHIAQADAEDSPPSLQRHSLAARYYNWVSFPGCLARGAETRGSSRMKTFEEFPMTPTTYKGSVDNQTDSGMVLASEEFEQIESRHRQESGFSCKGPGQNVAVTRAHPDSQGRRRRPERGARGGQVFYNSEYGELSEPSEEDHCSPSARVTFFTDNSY
Sequence of Serine/threonine-protein kinase Nek6 (Homo sapiens) (Q9HC98 whole entry): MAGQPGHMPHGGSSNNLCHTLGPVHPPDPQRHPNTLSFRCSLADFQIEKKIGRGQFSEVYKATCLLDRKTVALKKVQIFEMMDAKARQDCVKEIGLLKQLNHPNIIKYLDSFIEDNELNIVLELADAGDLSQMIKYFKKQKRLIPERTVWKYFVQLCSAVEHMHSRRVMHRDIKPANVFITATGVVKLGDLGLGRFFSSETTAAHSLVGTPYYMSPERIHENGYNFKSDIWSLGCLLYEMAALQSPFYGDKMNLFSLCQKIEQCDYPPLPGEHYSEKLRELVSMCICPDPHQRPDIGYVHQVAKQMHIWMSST
Sequence of Serine/threonine-protein kinase PLK1 (Homo sapiens) (P53350 whole entry): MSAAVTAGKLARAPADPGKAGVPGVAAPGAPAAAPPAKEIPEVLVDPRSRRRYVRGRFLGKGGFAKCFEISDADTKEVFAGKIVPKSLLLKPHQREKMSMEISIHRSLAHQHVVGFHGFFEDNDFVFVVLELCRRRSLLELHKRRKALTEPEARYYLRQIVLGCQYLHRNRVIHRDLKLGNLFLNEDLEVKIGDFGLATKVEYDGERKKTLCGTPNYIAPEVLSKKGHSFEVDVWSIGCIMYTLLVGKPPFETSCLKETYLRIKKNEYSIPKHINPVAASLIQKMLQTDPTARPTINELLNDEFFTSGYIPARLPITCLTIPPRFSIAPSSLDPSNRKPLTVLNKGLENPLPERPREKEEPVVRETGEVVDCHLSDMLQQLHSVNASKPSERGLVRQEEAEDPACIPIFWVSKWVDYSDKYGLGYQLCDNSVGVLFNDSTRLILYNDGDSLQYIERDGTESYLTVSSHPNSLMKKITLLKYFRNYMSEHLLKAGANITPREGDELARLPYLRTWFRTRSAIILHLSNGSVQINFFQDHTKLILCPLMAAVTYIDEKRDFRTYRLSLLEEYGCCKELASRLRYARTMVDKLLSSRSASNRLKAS

`COC(=O)Nc1nc2cc(Oc3ccc(NC(=O)Nc4cccc(Br)c4)cc3)ccc2[nH]1`: the inhibition in [1] was found to be 5.38%; in experiment [2], 2.6%; in [3] it was 2.19%; in experiment [4], 3.46%; in experiment [5], 2.81%; in experiment [6], 3.89%. The inhibition in [7] came to 3.38%; in [8], 3.11%; in experiment [9] it was 2.69%; in experiment [10], 7.82%; in [11], 15.4%; in [12], 6.02%. The inhibition in [13] amounted to 2.36%; in [14], 5.37%; in experiment [15], 5.43%; in [16] it was 3.16%; in experiment [17], 11.9%; in experiment [18], 19.9%. Besides, the inhibition in experiment [19] was 43.2%; in experiment [20], 3.15%.

For the origin of these results see ChEMBL document CHEMBL1961873, “Compounds: GSK PKIS; Assays: Nanosyn kinase panel” (2012).
